IDH1 R132H inh: blocks human mutant IDH1 R132H enzyme. Potency, µM (titrated, usually from 76.6 µM), without a hit: top-dose activity change, negative = inhibition, hits mostly inhibitors. 390,000 compounds, 0.093% hits. IDH1-R132H enzyme, NADPH consumption, diaphorase/resazurin fluorescence; further: potency means the concentration at half of the fitted maximal effect; on the % scale 0 is the no-effect control and ±100 the full control effect; nearly all actives have a fitted effect of over 65% in size
Target sequence (O75874 whole entry R132H, stated change not applied): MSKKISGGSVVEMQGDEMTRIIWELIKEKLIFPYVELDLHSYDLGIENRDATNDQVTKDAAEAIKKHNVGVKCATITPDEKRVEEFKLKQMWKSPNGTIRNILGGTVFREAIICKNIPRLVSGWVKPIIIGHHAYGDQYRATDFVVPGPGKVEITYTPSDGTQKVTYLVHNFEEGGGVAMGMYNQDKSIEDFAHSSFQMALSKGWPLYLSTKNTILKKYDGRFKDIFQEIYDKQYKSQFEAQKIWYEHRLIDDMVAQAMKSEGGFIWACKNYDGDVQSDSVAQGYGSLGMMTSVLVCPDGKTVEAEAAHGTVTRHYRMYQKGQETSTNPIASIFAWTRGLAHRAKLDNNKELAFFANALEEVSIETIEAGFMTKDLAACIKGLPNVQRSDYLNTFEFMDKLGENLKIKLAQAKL
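IDH1-R132H (0.5 ug/mL dispensed) in pH 7.5 Tris buffer was preincubated 30 min with compound, then given a substrate mix of 0.016 mM NADPH and 2 mM alpha-KG for 80 min at room temperature; remaining NADPH was read by diaphorase/resazurin fluorescence.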
GLP1R inv ag: inverse agonists of human GLP-1 receptor; AID 624417; P43220; Potency, µM (series often up to 38.3 µM), inactives show at the top dose activity change, negative = inhibition, most hits filed as inhibitors; HEK293 GLP-1R CRE-luciferase, luminescence, 24 h; GLP-1R form is constitutively active; 410,000 compounds, 1.6% hits; further: potency means the concentration at half of the fitted maximal effect; on the % scale 0 is the no-effect control and ±100 the full control effect; nearly all actives have a fitted effect of over 55% in size
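GLP-1R inverse agonism mode: basal reporter luminescence in engineered HEK293 cells measured after one day of compound exposure at 37 deg C, with a 12 min room-temperature detection step.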
GLP1R cytotox: cytotoxicity in counter-screen for GLP-1R inverse agonists; HEK293 cAMP-luciferase reporter cells, luminescence, 24 h; 410,000 compounds, 0.13% hits; AID 624418; Potency, µM (series often up to 38.3 µM), for the others: at the highest dose activity change, negative = inhibition, hits mostly inhibitors;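 further: loss of luciferase light is scored as toxicity; potency means the concentration at half of the fitted maximal effect; on the % scale 0 is the no-effect control and ±100 the full control effect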
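Here, cytotoxicity is scored as loss of luminescence. The MLSMR collection was tested on cells seeded in medium containing 10% Nu serum, with a 24 hr compound exposure preceded by 12 hours of culture.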
LDHA block: LDHA (human) enzyme inhibition | activity change, % (values are at about 110 or 230 µM) | 480,000 compounds, 0.15% hits | purified LDHA, NADH/diaphorase-resazurin fluorescence; stronger effect = lower value | P00338; in the data active means activity change below about -30%; inconclusive means mostly about -25% to -30%;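 further: plate controls were DMSO wells for no effect and wells without enzyme for full effect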
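Human LDH5 at 2 nM final in Tris HCl pH 7.4 with 0.06 mM NADH and 0.2 mM pyruvate, reacted 5 minutes at room temperature. Remaining NADH coupled via diaphorase/resazurin; resorufin fluorescence read at 0 and 20 minutes, normalized to enzyme-free and DMSO wells.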
GLP-1R agonist: activates the human GLP-1 receptor; AID 624172; 380,000 compounds, 0.007% hits; HEK293 GLP-1R CRE-luciferase, luminescence, 4-6 h; cells express a hypersensitive GLP-1R form; Potency, µM (titrated, usually from 45.6 µM), for the others: top-dose activation, usual class: activators; P43220; further: potency means the concentration at half of the fitted maximal effect; % of control where 0% means no effect
PTHR1 agonist: PTHR1 (human) receptor agonism | Q03431 | HEK293 GP2 PTHR1 cells, GloSensor cAMP luminescence, 1 h | Potency, µM (titrated, usually from 115 µM), without a hit: at the highest dose activation, actives largely listed as activators | 410,000 compounds, 0.075% hits | AID 743266; further: potency means the concentration at half of the fitted maximal effect; nearly all actives have a fitted effect of over 55% in size
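HEK-293-derived GP2 cells expressing PTHR1 and a GloSensor cAMP reporter, 3,000/well, plated overnight, given luciferin plus IBMX (each 0.5 mM as added) for 1 h at 37 °C, then compound for 1 h at 37 °C. Luminescence was read after 15 min at room temperature.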
Numbers without * were called inactive; [ ] = another dose, or the depositor's remark. An excerpt weighted towards active compounds, which were near 1.7% of everything screened. Unless noted, the call rests on the fitted dose curve; in most records, active means well fitted curve in the direction sought with a large enough effect; inconclusive means small, poorly fitted or top-dose-only effect, or another doubt; inactive means no such curve, though single readings can be large; an effect the other way counts as inactive or inconclusive.

Results for CC(C)N(C(=O)c1nn(C)c2c1CSc1ccccc1-2)C1CCCCC1 ?
IDH1 R132H inh: -2.7%; GLP1R inv ag: 10µM*; GLP1R cytotox: -11.9%; LDHA block: -0.3; GLP-1R agonist: 6.8%; PTHR1 agonist: -8.0%

Results for O=C(CC12CC3CC(CC(C3)C1)C2)NCc1ccccc1Cl ?
LDHA block: 6.7

How did COc1ccc(-c2c(C#N)c(N)nc3c2CN(Cc2ccccc2)CC3)cc1OC do in these assays?
LDHA block: 4.1

Results for O=[N+]([O-])c1cnc(Sc2ccncn2)c([N+](=O)[O-])c1 ?
IDH1 R132H inh: -7.9%; GLP1R inv ag: -3.9%; GLP1R cytotox: inconclusive; LDHA block: 2.8; GLP-1R agonist: -4.4%; PTHR1 agonist: inactive

Results for CCCCN1CC(COCc2ccccc2)Oc2cccc(Oc3ccc(OC)cc3)c2S1(=O)=O (stereo unspecified) ?
IDH1 R132H inh: 2.8%; GLP1R inv ag: inconclusive; GLP1R cytotox: 13.0%; LDHA block: 0.0; GLP-1R agonist: -1.2%; PTHR1 agonist: -41.3%

What do the screens show for `CCOc1ccccc1C(=O)Nc1cc2c(cc1N1CCCC1)n(CC)c(=O)n2CC`?
IDH1 R132H inh: 46.5µM*; GLP1R inv ag: inconclusive; GLP1R cytotox: inconclusive; LDHA block: 5.7; GLP-1R agonist: 4.7%; PTHR1 agonist: -8.7%

Results for Cc1ccc(C)c(N=Nc2nc3ccccc3n2C)c1 ?
IDH1 R132H inh: 16.6%; GLP1R inv ag: inconclusive; GLP1R cytotox: inconclusive; LDHA block: -1.3; GLP-1R agonist: 5.8%; PTHR1 agonist: -17.7%[57.5 µM]

How did CCOC(=O)c1c(NC(=S)N2CCOCC2)sc2c1CCN(C(=O)OCC)C2 do in these assays?
IDH1 R132H inh: -14.2%; GLP1R inv ag: 10µM*; GLP1R cytotox: inconclusive; LDHA block: -3.0; GLP-1R agonist: 9.7%; PTHR1 agonist: -25.5%

How did CC(NC(=O)c1ccc(Br)cc1)c1ccc2c(c1)CCCC2 (stereo unspecified) do in these assays?
IDH1 R132H inh: 1.4%; GLP1R inv ag: 10µM*; GLP1R cytotox: -1.5%; LDHA block: -1.9; GLP-1R agonist: 1.8%; PTHR1 agonist: -36.8%

Results for COc1ccc2c(c1)/C(=C\c1cccc(/C=C3/C(=O)Nc4ccc(OC)cc43)n1)C(=O)N2 ?
IDH1 R132H inh: 1.0%; GLP1R inv ag: inconclusive; GLP1R cytotox: 2.24µM*; LDHA block: 0.9; GLP-1R agonist: -1.0%; PTHR1 agonist: -38.1%

How did COc1ccc(NC(=O)Nc2cc3oc4ccccc4c3cc2OC)cc1 do in these assays?
IDH1 R132H inh: 0.1%; GLP1R inv ag: inconclusive; GLP1R cytotox: 9.5%; LDHA block: -2.3; GLP-1R agonist: -11.2%; PTHR1 agonist: inactive

What do the screens show for `Cc1oc(-c2ccccc2)nc1CC(=O)NC(C)C(C)C` (stereo unspecified)?
LDHA block: 2.5

What do the screens show for `O=[N+]([O-])c1ccc(N=Nc2ncc[nH]2)cc1`?
IDH1 R132H inh: -2.3%; GLP1R inv ag: inconclusive; GLP1R cytotox: 5.62µM*; LDHA block: -1.3; GLP-1R agonist: -2.3%; PTHR1 agonist: -14.4%

How did COc1ccc(Oc2c(C=O)c3ccccc3n2C)cc1 do in these assays?
IDH1 R132H inh: 6.3%; GLP1R inv ag: 10µM*; GLP1R cytotox: -16.5%; LDHA block: -1.7; GLP-1R agonist: -4.0%; PTHR1 agonist: 18.4%[57.5 µM]

How did CN(C)CCCN(C(=O)c1ccc2c(c1)CCCC2)c1nc2cc3c(cc2s1)OCO3 do in these assays?
IDH1 R132H inh: -10.3%; GLP1R inv ag: 2µM*; GLP1R cytotox: inconclusive; LDHA block: 0.8; GLP-1R agonist: 9.4%; PTHR1 agonist: -24.6%

Results for CCC(/C=C1\Sc2ccc(OC)cc2N1CCO)=C\c1sc2ccc(OC)cc2[n+]1CCO ?
IDH1 R132H inh: -1.5%; GLP1R inv ag: 10µM*; GLP1R cytotox: -18.3%; LDHA block: 10.7; GLP-1R agonist: 3.0%; PTHR1 agonist: inactive

What do the screens show for `COc1cc(OC)c(-c2c3cc(O)c(=O)cc-3oc3cc(O)c(O)cc23)cc1OC`?
IDH1 R132H inh: 11.7µM*; GLP1R inv ag: 4.47µM*; GLP1R cytotox: inconclusive; LDHA block: 30.2; GLP-1R agonist: -2.8%; PTHR1 agonist: -2.7%

How did CCOC(=O)C(=NCCOC)NNc1cc(Cl)ccc1Cl do in these assays?
IDH1 R132H inh: 2.0%; GLP1R inv ag: 2.82µM*; GLP1R cytotox: -9.4%; LDHA block: -0.8; GLP-1R agonist: 20.7%; PTHR1 agonist: inactive

Results for O=C(NCCN1CCOCC1)c1ccc(/C=C2\Sc3ccccc3N(Cc3ccccc3F)C2=O)cc1 ?
IDH1 R132H inh: 1.9%; GLP1R inv ag: inconclusive; GLP1R cytotox: 23.2%; LDHA block: 0.9; GLP-1R agonist: -4.1%; PTHR1 agonist: inactive

How did COC(=O)C1=C(C)N(c2ccc(S(N)(=O)=O)cc2)C(=O)C1 do in these assays?
IDH1 R132H inh: -4.0%; GLP1R inv ag: 19.9%; GLP1R cytotox: 15.3%; LDHA block: -3.7; GLP-1R agonist: 9.2%; PTHR1 agonist: inactive

Results for CC(C)(C)C(=O)NCCCNC(=O)c1cccs1 ?
LDHA block: 1.2

Results for CC(C)C(=O)NC(Nc1cccc2cccnc12)C(Cl)(Cl)Cl (stereo unspecified) ?
IDH1 R132H inh: 16.8%; GLP1R inv ag: inconclusive; GLP1R cytotox: 0.0%; LDHA block: 15.8; GLP-1R agonist: -6.7%; PTHR1 agonist: -18.9%

How did Cc1cc(NC(=O)c2cc(-c3ccc(F)cc3)on2)no1 do in these assays?
LDHA block: -0.5

What do the screens show for `CC[C@@H](C)[C@H](NC(=O)COc1ccc2c(=O)c(-c3ccc(Cl)cc3)c(C)oc2c1)C(=O)O`?
LDHA block: 3.3

What do the screens show for `CCCOc1ccc(Cn2c(=O)sc3ccccc32)cc1`?
IDH1 R132H inh: -9.0%; GLP1R inv ag: inconclusive; GLP1R cytotox: 1.1%; LDHA block: 2.3; PTHR1 agonist: inactive

What do the screens show for `CCN1CCN(CCNC(=O)c2ccc3c(c2)N(Cc2ccc(F)cc2)C(=O)/C(=C/c2ccccc2)S3)CC1`?
IDH1 R132H inh: 8.1%; GLP1R inv ag: 10µM*; GLP1R cytotox: inconclusive; LDHA block: 1.9; GLP-1R agonist: -0.4%; PTHR1 agonist: inactive

How did NC(=S)n1[nH]c(-c2ccc([N+](=O)[O-])cc2)c(N=Nc2ccc(Cl)cc2)c1=O do in these assays?
IDH1 R132H inh: -8.6%; GLP1R inv ag: 10µM*; GLP1R cytotox: inconclusive; LDHA block: -7.9; GLP-1R agonist: -5.0%; PTHR1 agonist: -33.4%

What do the screens show for `Cc1ccc(C)c(C(=O)Nc2cc(C)nn2-c2nc(C)cc(C)n2)c1`?
IDH1 R132H inh: 20.6%; GLP1R inv ag: inconclusive; GLP1R cytotox: 1.78µM*; LDHA block: -1.7; GLP-1R agonist: 6.0%; PTHR1 agonist: inactive

How did Cc1cc2c(c(SCC(=O)Nc3ccccc3)n1)C(=O)OC2 do in these assays?
LDHA block: -37.2*
